The values below come from PubChem BioAssay (EPA / NIEHS).

“And” between values parts separate entries of the source, which are not always exact repeats. Equal entries are not always repeated. Records with an inconclusive call do not appear. A structure can be active in one record and inactive in another. The source made the active and inactive calls. How the source made its calls: active means hit-call score of the fitted dose curve at least 0.9, where 1 is the maximum; inconclusive means response in the unintended direction; inactive means score below 0.9.

By AC50 is commonly meant the concentration giving half of the maximal activity seen.

Cellular tumor antigen p53 (Homo sapiens), sequence (P04637 whole entry, looked up): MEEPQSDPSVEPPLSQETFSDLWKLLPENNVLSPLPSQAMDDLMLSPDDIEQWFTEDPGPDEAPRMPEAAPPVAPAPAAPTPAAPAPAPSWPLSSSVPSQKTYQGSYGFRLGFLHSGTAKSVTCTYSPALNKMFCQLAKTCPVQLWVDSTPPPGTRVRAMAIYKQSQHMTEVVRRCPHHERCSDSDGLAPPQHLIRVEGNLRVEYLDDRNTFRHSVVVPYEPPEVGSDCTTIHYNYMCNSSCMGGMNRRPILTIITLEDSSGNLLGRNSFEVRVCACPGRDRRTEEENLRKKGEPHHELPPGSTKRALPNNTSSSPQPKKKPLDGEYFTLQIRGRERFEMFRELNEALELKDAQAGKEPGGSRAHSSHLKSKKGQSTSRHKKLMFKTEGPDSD

System in the first assay: not listed separately
As to the kind of experiment: TOX21_p53_BLA_p5_viability: Viability Assessment in the Tox21 HCT-116 p53 Agonism Beta-lactamase Assay, Phase 5 (AID 2283600). The method in brief: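 After the 460/530 nm beta-lactamase measurement, the wells received an ATP-detection luciferase reagent; signal was read 30 min later at RT. Compound treatment lasted 16 h on cells pre-incubated 5 h post-seeding.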
Turning to `OC(c1ccc(Cl)cc1)(c1ccc(Cl)cc1)c1cccnc1`, the compound was classed as inactive.

Turning to `CCCCCCCCCCCCN(C)C`, the result was inactive.

`CCCCOC(=O)COC(=O)c1ccccc1C(=O)OCCCC`: the result was inactive.

With `O=S1OC[C@@H]2[C@H](CO1)[C@]1(Cl)C(Cl)=C(Cl)[C@@]2(Cl)C1(Cl)Cl` (stereo partly drawn), the result was inactive.

Consider `O=[N+]([O-])c1cc([As](=O)(O)O)ccc1O`, for which the result was inactive.

Regarding `Nc1nc(=S)[nH][nH]1`, the compound was called inactive.

For the compound `OCCCCO`, the result was inactive.

`O=c1[nH]c2ccccc2n1C1CCN(CCCC(c2ccc(F)cc2)c2ccc(F)cc2)CC1`: the AC50 is 75.5 µM (active) and 31.9 µM (active).

`CCOP(=S)(OCC)SCSc1cc(Cl)ccc1Cl`: the compound was classed as inactive.

With `CC(C)CC(C)(c1ccc(O)cc1)c1ccc(O)cc1`, the AC50 was 71.2 µM (active) and 81.4 µM (active).

For the compound `CCCCCCCCCCCCCCC(Br)C(=O)O` (stereo not drawn), the AC50 is 70.3 µM (active).

As for `O=C(O)c1cc(I)cc(I)c1I`, the result was inactive.

Consider `O=C(Cc1ccccc1)OCCc1ccccc1`, for which the call was inactive.

As for `O=S1(=O)OC(c2cc(Br)c(O)c(Br)c2)(c2cc(Br)c(O)c(Br)c2)c2ccccc21`, the compound was called inactive.

With `C[CH2][Hg][S]c1ccccc1C(=O)O`, the AC50 is 46.1 µM (active) and 7.05 µM (active).

Regarding `OCC(c1ccc(Cl)cc1)c1ccc(Cl)cc1`, the AC50 was 70.4 µM (active).

As for `Cc1cc(Cl)ccc1OC(C)C(=O)O` (stereo not drawn), the result was inactive.

Regarding `O=C1c2ccccc2C(=O)C1C(=O)C(c1ccccc1)c1ccc(Cl)cc1` (stereo not drawn), the outcome was inactive.

Regarding `CCNc1nc(NCC)nc(SC)n1`, the call was inactive.

Consider `CC(C)(C#N)N=NC(C)(C)C#N`, for which the compound was classed as inactive.

Turning to `COP(=S)(OC)Oc1cc(Cl)c(I)cc1Cl`, the outcome was inactive.

As for `CCC[CH2][Sn]([CH2]CCC)([CH2]CCC)[CH2]CCC`, the AC50 is 41 µM (active).

In the case of `CC(C)=CC1C(C(=O)OCc2cccc(Oc3ccccc3)c2)C1(C)C` (stereo not drawn), the outcome was inactive.

On to `O=C(NC(=O)c1c(F)cccc1F)Nc1cc(Cl)c(Oc2ncc(C(F)(F)F)cc2Cl)c(Cl)c1`, for which the outcome was inactive.

Turning to `Clc1cc(C(Cl)(Cl)Cl)cnc1Cl`, the call was inactive.

Take `Cc1cc(-c2cc(C)c(N)c(C)c2)cc(C)c1N`: the result was inactive.

Take `CCCCN(CCCCO)N=O`: the compound was called inactive.

For `Brc1ccc(Br)cc1`, the outcome was inactive.

For `c1ccc2c(c1)Oc1ccccc1O2`, the outcome was inactive.

In the case of `C=C(C)C(=O)OCC(CC)CCCC` (stereo not drawn), the call was inactive.

As for `O=c1oc2ccccc2c(O)c1C(CC(O)c1ccc(-c2ccc(Br)cc2)cc1)c1ccccc1` (stereo not drawn), the half-maximal activity concentration (AC50) is 19.3 µM (active) and the compound was classed as inactive.

For `Clc1ccc(C(Cl)(Cl)Cl)cn1`, the result was inactive.

Another assay concerns the target Cellular tumor antigen p53 (Homo sapiens) (UniProt P04637). As to the kind of experiment: TOX21_p53_BLA_p4_ratio: Tox21 HCT-116 p53 Agonism Beta-lactamase Assay, Ratio, Phase 4 (AID 2283601). A digest of the protocol: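 Signal is the blue/green (460nm/530nm) ratio of cleaved versus uncleaved CCF4-AM substrate, read after 2 h substrate loading. Cells were HCT116 carrying the p53-responsive beta-lactamase reporter, dosed 16 h at 37C, 5% CO2; CellTiter-Glo measured in parallel.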
In the case of `OC(c1ccc(Cl)cc1)(c1ccc(Cl)cc1)c1cccnc1`, the AC50 is 70.9 µM (active).

For `CCOC(=O)CC(=O)CCl`, the outcome was inactive.

As to `CCOP(=S)(OCC)O/N=C(\C#N)c1ccccc1`, the result was inactive.

For `CCCCOC(=O)COC(=O)c1ccccc1C(=O)OCCCC`, the outcome was inactive.

Consider `O=S1OC[C@@H]2[C@H](CO1)[C@]1(Cl)C(Cl)=C(Cl)[C@@]2(Cl)C1(Cl)Cl` (stereo partly drawn), for which the result was inactive.

For `O=[N+]([O-])c1cc([As](=O)(O)O)ccc1O`, the outcome was inactive.

For `Cl[C@H]1OCCO[C@@H]1Cl`, the result was inactive.

Take `OCCCCO`: the outcome was inactive.

`O=c1[nH]c2ccccc2n1C1CCN(CCCC(c2ccc(F)cc2)c2ccc(F)cc2)CC1`: the AC50 is 19.8 µM (active) and the result was inactive.

With `CC(C)CC(C)(c1ccc(O)cc1)c1ccc(O)cc1`, the AC50 was 40.9 µM (active) and 55 µM (active).

For `CC(C)C(C)(N)C#N` (stereo not drawn), the outcome was inactive.

Regarding `CCCCCCCCCCCCCCC(Br)C(=O)O` (stereo not drawn), the result was inactive.

As for `O=C(O)c1cc(I)cc(I)c1I`, the result was inactive.

With `O=S1(=O)OC(c2cc(Br)c(O)c(Br)c2)(c2cc(Br)c(O)c(Br)c2)c2ccccc21`, the outcome was inactive.

On to `C[CH2][Hg][S]c1ccccc1C(=O)O`, for which the AC50 is 46.1 µM (active) and 34.6 µM (active).

`OCC(c1ccc(Cl)cc1)c1ccc(Cl)cc1`: the AC50 was 85.2 µM (active).

For `Cc1cc(Cl)ccc1OC(C)C(=O)O` (stereo not drawn), the result was inactive.

For `O=C1c2ccccc2C(=O)C1C(=O)C(c1ccccc1)c1ccc(Cl)cc1` (stereo not drawn), the result was inactive.

On to `CC(C)(C#N)N=NC(C)(C)C#N`, for which the result was inactive.

For the compound `COP(=S)(OC)Oc1cc(Cl)c(I)cc1Cl`, the AC50 is 87.3 µM (active).

With `CCC[CH2][Sn]([CH2]CCC)([CH2]CCC)[CH2]CCC`, the AC50 was 68.7 µM (active).

With `CC(C)=CC1C(C(=O)OCc2cccc(Oc3ccccc3)c2)C1(C)C` (stereo not drawn), the result was inactive.

In the case of `O=C(NC(=O)c1c(F)cccc1F)Nc1cc(Cl)c(Oc2ncc(C(F)(F)F)cc2Cl)c(Cl)c1`, the AC50 was 15.6 µM (active).

Take `Clc1cc(C(Cl)(Cl)Cl)cnc1Cl`: the result was inactive.

For the compound `Cc1cc(-c2cc(C)c(N)c(C)c2)cc(C)c1N`, the outcome was inactive.

In the case of `Brc1ccc(Br)cc1`, the outcome was inactive.

On to `C=C(C)C(=O)OCC(CC)CCCC` (stereo not drawn), for which the outcome was inactive.

As for `O=c1oc2ccccc2c(O)c1C(CC(O)c1ccc(-c2ccc(Br)cc2)cc1)c1ccccc1` (stereo not drawn), the AC50 is 20.4 µM (active) and the outcome was inactive.
